Experimental data published in PubChem BioAssay (NCATS).
Records with an inconclusive call do not appear. Entries that show only a call come without a potency. Unmarked numbers belong to inactive results. The source made the active and inactive calls. The call rests on the fitted dose curve; in most records, active means well fitted curve in the direction sought with a large enough effect; inconclusive means small, poorly fitted or top-dose-only effect, or another doubt; inactive means no such curve, though single readings can be large; an effect the other way counts as inactive or inconclusive.

What was measured:
[1] = target: ATP-dependent 6-phosphofructokinase (Trypanosoma brucei brucei) (UniProt O15648); assay: qHTS Assay to Find Inhibitors of T. brucei phosphofructokinase: hit validation (AID 492961);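 further: luminescence reports ADP formed as PFK phosphorylates fructose-6-phosphate with ATP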
Procedure, shortened: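 Reaction: 0.1 M triethanolamine pH 8.0, 5 mM MgCl2, F6P 0.5 mM, ATP 0.1 mM, PFK 1.25 nM, 45 min RT. Read-out: ADP-Glo luminescence. Analysis: concentration-response fits, classed by r2 and efficacy.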

[2] = qHTS profiling for inhibitors of Plasmodium falciparum proliferation (AID 504749); further: potency means the concentration at half of the fitted maximal effect; on all read-outs here: nearly all actives have a fitted effect of over 60% in size; conditions: P. falciparum in erythrocytes, SYBR Green DNA, 72 h; for activity, negative = inhibition: at 28.7 µM (top of the series)
Procedure, shortened: (§1)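 Fluorescence of SYBR Green-bound parasite DNA, read at 485/535 nm, served as the growth measure. Infected erythrocytes were cultured with compound 72 h; artemisinin (0.29 uM) and DMSO wells defined the normalization range.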

[3] = system: 3D7; assay: as above; conditions: P. falciparum in erythrocytes, SYBR Green DNA, 72 h; series mostly up to 28.7 µM
Procedure, shortened: as §1

[4] = system: AA1029; assay: as above; conditions: P. falciparum in erythrocytes, SYBR Green DNA, 72 h; series mostly up to 28.7 µM
Procedure, shortened: as §1

[5] = system: AS120; assay: as above; conditions: P. falciparum in erythrocytes, SYBR Green DNA, 72 h; series mostly up to 28.7 µM
Procedure, shortened: as §1

[6] = system: ATS189; assay: as above; conditions: P. falciparum in erythrocytes, SYBR Green DNA, 72 h; series mostly up to 28.7 µM
Procedure, shortened: as §1

[7] = system: CP185; assay: as above; conditions: P. falciparum in erythrocytes, SYBR Green DNA, 72 h; series mostly up to 28.7 µM
Procedure, shortened: as §1

[8] = system: CP191; assay: as above; conditions: P. falciparum in erythrocytes, SYBR Green DNA, 72 h; series mostly up to 28.7 µM
Procedure, shortened: as §1

[9] = system: CP194; assay: as above; conditions: P. falciparum in erythrocytes, SYBR Green DNA, 72 h; series mostly up to 28.7 µM
Procedure, shortened: as §1

[10] = system: CP217; assay: as above; conditions: P. falciparum in erythrocytes, SYBR Green DNA, 72 h; series mostly up to 28.7 µM
Procedure, shortened: as §1

[11] = system: CP237; assay: as above; conditions: P. falciparum in erythrocytes, SYBR Green DNA, 72 h; series mostly up to 28.7 µM
Procedure, shortened: as §1

[12] = system: CP238; assay: as above; conditions: P. falciparum in erythrocytes, SYBR Green DNA, 72 h; series mostly up to 28.7 µM
Procedure, shortened: as §1

[13] = system: CP252; assay: as above; conditions: P. falciparum in erythrocytes, SYBR Green DNA, 72 h; series mostly up to 28.7 µM
Procedure, shortened: as §1

[14] = system: CP265; assay: as above; conditions: P. falciparum in erythrocytes, SYBR Green DNA, 72 h; series mostly up to 28.7 µM
Procedure, shortened: as §1

[15] = system: CP286; assay: as above; conditions: P. falciparum in erythrocytes, SYBR Green DNA, 72 h; series mostly up to 28.7 µM
Procedure, shortened: as §1

[16] = system: DFO2036; assay: as above; conditions: P. falciparum in erythrocytes, SYBR Green DNA, 72 h; series mostly up to 28.7 µM
Procedure, shortened: as §1

[17] = system: DIV30; assay: as above; conditions: P. falciparum in erythrocytes, SYBR Green DNA, 72 h; series mostly up to 28.7 µM
Procedure, shortened: as §1

[18] = system: Dd2; assay: as above; conditions: P. falciparum in erythrocytes, SYBR Green DNA, 72 h; series mostly up to 28.7 µM
Procedure, shortened: as §1

[19] = system: N140; assay: as above; conditions: P. falciparum in erythrocytes, SYBR Green DNA, 72 h; series mostly up to 28.7 µM
Procedure, shortened: as §1

[20] = system: P94_40; assay: as above; conditions: P. falciparum in erythrocytes, SYBR Green DNA, 72 h; series mostly up to 28.7 µM
Procedure, shortened: as §1

Sequence of ATP-dependent 6-phosphofructokinase (Trypanosoma brucei brucei) (O15648 whole entry, looked up): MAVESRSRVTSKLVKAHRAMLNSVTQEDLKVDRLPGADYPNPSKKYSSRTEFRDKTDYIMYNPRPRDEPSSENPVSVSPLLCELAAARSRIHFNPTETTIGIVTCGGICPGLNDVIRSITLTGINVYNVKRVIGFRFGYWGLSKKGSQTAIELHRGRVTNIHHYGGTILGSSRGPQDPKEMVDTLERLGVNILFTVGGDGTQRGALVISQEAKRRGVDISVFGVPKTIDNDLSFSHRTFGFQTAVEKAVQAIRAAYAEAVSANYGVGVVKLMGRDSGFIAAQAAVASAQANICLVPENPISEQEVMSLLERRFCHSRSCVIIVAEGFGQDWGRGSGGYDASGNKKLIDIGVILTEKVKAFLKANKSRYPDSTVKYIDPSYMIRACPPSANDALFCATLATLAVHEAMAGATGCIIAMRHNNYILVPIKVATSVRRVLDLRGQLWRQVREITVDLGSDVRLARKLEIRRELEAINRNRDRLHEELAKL

With O=C(O)C(O)c1ccccc1 (stereo not given) the Potency [1] was “inactive”, the activity, negative = inhibition ([2]; parasite line A) was 2.53% and the activity, negative = inhibition ([2]; parasite line B) was 10.7%. The Potency [3] was “inactive”, the Potency [4] was “inactive” and the Potency [5] was “inactive”. For the same molecule, the Potency [6] was “inactive”, the Potency [7] was “inactive” and the Potency [8] was “inactive”. The Potency [9] was “inactive”, the Potency [10] was “inactive” and the Potency [11] was “inactive”. The Potency [12] was “inactive”, the Potency [13] was “inactive” and the Potency [14] was “inactive”. The Potency [15] was “inactive”, the Potency [16] was “inactive” and the Potency [17] was “inactive”. For the same molecule, the Potency [18] was “inactive”, the Potency [19] was “inactive” and the Potency [20] was “inactive”.

In the case of C[C@]12CC[C@@H]3c4ccc(O)cc4C[C@@H](CCCCCCCCCS(=O)CCCC(F)(F)C(F)(F)F)C3[C@@H]1CC[C@@H]2O (stereo not given in full), the Potency [1] was “inactive”, the Potency ([2]; parasite line A) was 11.2 µM (active) and the Potency ([2]; parasite line B) was 10 µM (active). The Potency [3] was 10 µM (active), the Potency [4] was 7.08 µM (active) and the Potency [5] was 2.51 µM (active). The Potency [6] was 7.94 µM (active), the Potency [7] was 8.91 µM (active) and the Potency [8] was 7.94 µM (active). For the same molecule, the Potency [10] was 8.91 µM (active), the Potency [11] was 5.01 µM (active) and the Potency [12] was 7.94 µM (active). The Potency [13] was 8.91 µM (active), the Potency [14] was 11.2 µM (active) and the Potency [15] was 11.2 µM (active). For the same molecule, the Potency [16] was 11.2 µM (active), the Potency [17] was 3.79 µM (active) and the Potency [18] was 7.08 µM (active). For the same molecule, the Potency [19] was 2.24 µM (active) and the Potency [20] was 5.62 µM (active).

In the case of CCC(=O)O[C@]1(C(=O)CCl)[C@@H](C)CC2C3C[C@H](F)C4=CC(=O)C=CC4(C)[C@@]3(F)C(O)CC21C (stereo not given in full), the Potency [1] was “inactive”, the Potency ([2]; parasite line A) was 12.6 µM (active) and the Potency ([2]; parasite line B) was 11.2 µM (active). The Potency [3] was 11.2 µM (active), the Potency [4] was 8.91 µM (active) and the Potency [5] was 7.94 µM (active). The Potency [6] was 10 µM (active), the Potency [7] was 11.2 µM (active) and the Potency [8] was 7.94 µM (active). For the same molecule, the Potency [9] was 15.1 µM (active), the Potency [10] was 7.94 µM (active) and the Potency [11] was 3.55 µM (active). For the same molecule, the Potency [12] was 8.91 µM (active), the Potency [13] was 8.91 µM (active) and the Potency [14] was 8.91 µM (active). For the same molecule, the Potency [15] was 10 µM (active), the Potency [16] was 11.2 µM (active) and the Potency [17] was 12 µM (active). The Potency [18] was 7.94 µM (active), the Potency [19] was 6.31 µM (active) and the Potency [20] was 8.91 µM (active).

In the case of Nc1ncn(C2C[C@H](O)[C@@H](CO)O2)c(=O)n1 (stereo not given in full), the Potency [1] was “inactive”, the activity, negative = inhibition ([2]; parasite line A) was 2.14% and the activity, negative = inhibition ([2]; parasite line B) was -13.9%. For the same molecule, the Potency [3] was “inactive”, the Potency [4] was “inactive” and the Potency [5] was “inactive”. The Potency [6] was “inactive”, the Potency [7] was “inactive” and the Potency [8] was “inactive”. The Potency [9] was “inactive”, the Potency [10] was “inactive” and the Potency [11] was “inactive”. The Potency [12] was “inactive”, the Potency [13] was “inactive” and the Potency [14] was “inactive”. The Potency [15] was “inactive”, the Potency [16] was “inactive” and the Potency [17] was “inactive”. The Potency [18] was “inactive”, the Potency [19] was “inactive” and the Potency [20] was “inactive”.

In the case of Cc1cc2nc3c(=O)[nH]c(=O)nc-3n(CC(O)C(O)C(O)COP(=O)(O)O)c2cc1C (stereo not given), the Potency [1] was “inactive”, the activity, negative = inhibition ([2]; parasite line A) was -0.201% and the activity, negative = inhibition ([2]; parasite line B) was 1.68%. For the same molecule, the Potency [3] was “inactive”, the Potency [4] was “inactive” and the Potency [5] was “inactive”. The Potency [6] was “inactive”, the Potency [7] was “inactive” and the Potency [9] was “inactive”. The Potency [10] was “inactive”, the Potency [11] was “inactive” and the Potency [12] was “inactive”. The Potency [13] was “inactive”, the Potency [14] was “inactive” and the Potency [15] was “inactive”. The Potency [16] was “inactive”, the Potency [17] was “inactive” and the Potency [18] was “inactive”. The Potency [19] was “inactive” and the Potency [20] was “inactive”.

For Cn1cc(C(=O)[C@@H]2CCc3[nH]cnc3C2)c2ccccc21, the Potency [1] was “inactive”, the activity, negative = inhibition ([2]; parasite line A) was 5.71% and the activity, negative = inhibition ([2]; parasite line B) was 16.1%. The Potency [3] was “inactive”, the Potency [4] was “inactive” and the Potency [5] was “inactive”. For the same molecule, the Potency [6] was “inactive”, the Potency [7] was “inactive” and the Potency [8] was “inactive”. The Potency [9] was “inactive”, the Potency [10] was “inactive” and the Potency [11] was “inactive”. The Potency [12] was “inactive”, the Potency [13] was “inactive” and the Potency [14] was “inactive”. The Potency [15] was “inactive”, the Potency [16] was “inactive” and the Potency [17] was “inactive”. The Potency [18] was “inactive”, the Potency [19] was “inactive” and the Potency [20] was “inactive”.

With C[C@@H]1CC2C3CCC4=CC(=O)C=C[C@]4(C)[C@@]3(F)[C@@H](O)C[C@]2(C)[C@@]1(O)C(=O)COC(=O)c1cccc(S(=O)(=O)O)c1 (stereo not given in full) the Potency [1] was “inactive”, the activity, negative = inhibition ([2]; parasite line A) was 4.33% and the activity, negative = inhibition ([2]; parasite line B) was -2.2%. The Potency [3] was “inactive”, the Potency [4] was “inactive” and the Potency [5] was “inactive”. The Potency [6] was “inactive”, the Potency [7] was “inactive” and the Potency [8] was “inactive”. For the same molecule, the Potency [9] was “inactive”, the Potency [10] was “inactive” and the Potency [11] was “inactive”. For the same molecule, the Potency [12] was “inactive”, the Potency [13] was “inactive” and the Potency [14] was “inactive”. For the same molecule, the Potency [15] was “inactive”, the Potency [16] was “inactive” and the Potency [17] was “inactive”. The Potency [18] was “inactive”, the Potency [19] was “inactive” and the Potency [20] was “inactive”.
